# Screening data deposited in PubChem by several laboratories.
# SKKanGAS inh: S. pyogenes SKKanGAS growth inhibitors in kanamycin, primary screen, streptokinase expression inhibitor project, SKKanGAS strain, BacTiter-Glo luminescence; 6 h; inhibition, % at 7.5 µM; hit rate 1.3% among 300,000;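 active means mean replicate score, as percent of positive control median, at least 50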;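 further: strain carries kanamycin resistance gene driven by streptokinase promoter and grows in 40 µg/ml kanamycin; loss of luminescence reflects streptokinase promoter inhibition or plain growth inhibition; 0% = median of DMSO wells and 100% = positive control at its reference dose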
# NALP3 yeast inh: NALP3 inflammasome inhibitors in reconstituted yeast, primary screen, luminescence, uHTS. hit rate 0.39% among 330,000. Yeast reconstituted NLRP3/ASC/caspase-1, beta-gal luminescence, 24 h. inhibition, % at 10 µM;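 active means inhibition of 50% or more; inactive means inhibition below 50%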;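 further: plate controls were induced DMSO wells for no effect and uninduced yeast grown without galactose for full effect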
# tim10-1 inh: growth inhibitors of tim10-1 mutant yeast, primary screen, luminescence, uHTS; inhibition, % at 20 µM; S. cerevisiae tim10-1 ts strain growth, BacTiter-Glo, 24 h; hit rate 2.2% among 330,000;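 active means inhibition of at least 40%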;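 further: mutant grown at 25 °C; 0% = DMSO wells with yeast and 100% = wells holding no yeast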
# PfHsp90 yeast 2: growth inhibition of PfHsp90-expressing yeast, primary screen, antimalarial PfHsp90 inhibitor project, S. cerevisiae, BacTiter-Glo luminescence, single point, set 2 | inhibition, % at 9.4 µM | AID 504621, 2011 | hit rate 0.32% among 310,000 | BacTiter-Glo ATP, 48 h; yeast lacking PDR1 and PDR3 efflux regulators;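 active means every replicate shows inhibition above about 80%, whatever the replicate mean, limit read from the data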;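 further: 0% = DMSO neutral controls and 100% = 20 µM radicicol positive controls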
# tim23-1 inh: growth inhibitors of tim23-1 mutant yeast, primary screen, luminescence, uHTS | inhibition, % at 20 µM | S. cerevisiae tim23-1 growth, BacTiter-Glo luminescence, 24 h | hit rate 1.3% among 330,000 | AID 463212, 2010;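 active means growth inhibition of the mutant yeast at or above 50%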;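 further: temperature-sensitive mutant grown at 25 °C; plate controls were DMSO-treated mutant yeast for no effect and medium wells lacking yeast for full effect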
# TIM10 inh: growth inhibitors of isogenic TIM10 control yeast, primary screen, counter-screen for tim10-1 yeast inhibitor project, luminescence, uHTS; S. cerevisiae TIM10 strain growth, BacTiter-Glo luminescence, 24 h; AID 463195, 2010; inhibition, % at 10 µM; hit rate 1.4% among 330,000;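 active means inhibition of 40% or more at the single tested concentration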;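 further: wild-type TIM10 isogenic control strain grown at permissive 25 °C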
# tim23-1 confirm: tim23-1 mutant yeast growth inhibitors, confirmation, luminescence, single concentration | S. cerevisiae tim23-1 growth, BacTiter-Glo luminescence, 24 h | inhibition, % at 20 µM | shares compounds with tim23-1 inh | hit rate 83% among 4,400 | AID 463218, 2010;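 active means inhibition above about 39% in either of two replicate wells at 20 µM, limit read from the data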;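 further: temperature-sensitive tim23-1 mutant grown at 25 °C; 0% = DMSO wells with yeast and 100% = medium wells without yeast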
# * marks the source's active call; other numbers are inactive results; · = no result shown. Hits are enriched below; roughly 4.5% of the tested compounds scored in any of these assays.
SMILES,SKKanGAS inh,NALP3 yeast inh,tim10-1 inh,PfHsp90 yeast 2,tim23-1 inh,TIM10 inh,tim23-1 confirm
Cc1cc(OCC(=O)OCC(=O)NCc2cccs2)ccc1Cl,·,13.6,5.6,·,0.6,-7.6,·
CC1(C)Cc2c(cnn2-c2ccccc2)C(NC(=O)CCN2CCCCO2)C1 (configuration not stated),-9.2,13.6,13.9,1.2,19.1,8.3,·
CC1(C)CC(n2c(NCCO)nc3c(c2=O)C2(CCCC2)Cc2ccccc2-3)CCO1 (configuration not stated),3.9,-4.5,20.8,-8.9,51.7*,36.0,48.7*
O=C(NC1CCCC1)c1c(O)nc2sccn2c1=O,-1.0,28.2,6.5,·,55.6*,-21.1,27.4
O=C(/C(=C/O)N=Nc1ccccc1)c1ccncc1,-7.5,1.5,23.0,·,56.2*,-10.2,27.5
N#C/C(=C/c1ccc(OCc2ccccc2)cc1)C(=O)NC1CCCCC1,-12.9,24.5,16.6,-8.2,2.7,-10.6,·
CN(Cc1ccccc1)C(=O)c1ccc(S(=O)(=O)N(C)c2ccccc2)cc1,·,-1.7,-3.6,3.2,18.1,8.0,·
CCOC(=O)C1CCCN(C(=S)Nc2ccc(Nc3ccccc3)cc2)C1 (configuration not stated),-8.6,7.6,38.4,18.6,52.4*,19.6,41.2*
CN(C)S(=O)(=O)c1cccc(NC(=S)N/N=C/c2cc(Br)ccc2O)c1,107.0*,19.9,19.1,-7.1,58.4*,29.5,47.9*
C=CCN1c2ccc(Br)cc2C(=O)CS1(=O)=O,·,13.1,33.7,·,57.8*,34.9,54.5*
CCN(Cc1ccccc1)C(c1cccs1)c1nnnn1C1CCCCC1 (configuration not stated),-2.2,12.3,28.7,-10.1,46.4,18.7,·
COc1ccc(NC(=O)CSc2nc(=O)n(CCN3CCOCC3)c3c2CCCC3)c(OC)c1,-5.4,7.0,0.4,0.1,-16.9,1.7,·
Oc1ccccc1/C=N/NC(=S)NC1CC2CC1C1C=CCC21 (configuration not stated),93.2*,28.0,31.1,-22.5,73.8*,24.6,48.9*
COc1ccc(C(=O)COC(=O)c2sc(C)nc2C)cc1Cl,·,15.9,22.8,-10.0,36.9,15.6,·
O=C(OCc1ccc(F)cc1)c1cc(=O)c2ccccc2o1,-1.3,6.1,6.3,-37.8,93.9*,11.6,26.1
COc1cc(/C=C2\C(=N)N3N=C(S(C)(=O)=O)SC3=NC2=O)ccc1OS(=O)(=O)c1ccc(C)cc1,36.6,22.1,17.7,-12.1,16.7,10.2,·
O=C(CCc1nc2ccccc2c(=O)[nH]1)Nc1nnc(SCc2ccccc2F)s1,·,-9.2,6.8,-25.7,10.7,-2.2,·
COc1ccccc1/C=C/C(=O)NC(=S)NC(C)C,-7.7,20.9,-3.4,5.6,59.0*,10.6,41.1*
COc1cc(CNc2ccc(O)cc2)cc(Br)c1OCc1ccccc1,3.6,33.4,17.8,3.1,50.4*,14.2,55.2*
Cc1cc(N=Cc2cc(Br)ccc2O)no1,-2.3,3.1,35.7,·,67.3*,8.4,34.3
O=C(CC(=O)c1ccccc1O)c1ccc(F)cc1,26.1,19.2,20.4,·,60.9*,34.7,57.2*
Cc1cccc(Cc2nc3ccccc3[nH]2)c1,·,·,·,-18.9,·,·,·
CC(Cc1ccccc1)NC(=O)c1cc2ccccc2o1 (configuration not stated),3.5,39.5,-23.6,-9.2,50.9*,23.0,53.1*
CC1CCCCC12NC(=O)N(CC(=O)Nc1ccc(N3CCCCC3)cc1)C2=O (configuration not stated),·,9.9,12.7,-14.3,10.6,-4.4,·
CCCCCn1c(=N)c(S(=O)(=O)c2ccc(Br)cc2)cc2c(=O)n3cccc(C)c3nc21,-8.2,10.9,39.2,12.8,13.1,0.9,·
